Measured values: PubChem BioAssay (EPA / NIEHS)
Values joined by “and” are separate entries in the source; they are usually repeats but may differ in a detail not shown here. Equal values may be shown once. Inconclusive results are not listed. The source holds several records for some structures; these can differ, active in one and inactive in another. Active and inactive are the calls of the source. Rule for the calls, unless noted: active = hit-call score of the fitted dose curve at least 0.9, where 1 is the maximum; inconclusive = response in the unintended direction; inactive = score below 0.9.

What was measured:
[1] = BSK_4H_Eotaxin3: BioMAP Diversity Plus: 4H Assay for Eotaxin 3 Biomarker Activity (AID 2283000; active = hit-call score of the fitted dose curve at least 0.9, where 1 is the maximum; inactive = score below 0.9); settings: primary human endothelial cells (HUVEC); actives raise or lower the signal
How it was run: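 Eotaxin-3 (CCL26) levels were measured by ELISA in HUVEC primary cultures 24 h post-dosing. Gain or loss of signal was fitted in both directions, with DMSO serving as baseline and negative control.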

[2] = read-out: Intercellular Adhesion Molecule 1 (ICAM1), ICAM1 (gene 3383); assay: BSK_3C_ICAM1: BioMAP Diversity Plus: 3C Assay for Intercellular Adhesion Molecule 1 (ICAM1) Biomarker Activity (AID 2283003; active = hit-call score of the fitted dose curve at least 0.9, where 1 is the maximum; inactive = score below 0.9); settings: primary human endothelial cells (HUVEC); actives raise or lower the signal
How it was run: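 Chemicals are dosed onto primary human umbilical vein endothelium (3C system). After 24 h, ICAM-1 is measured by ELISA, and responses are fitted bidirectionally relative to DMSO.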

[3] = target: human Retinoic Acid Receptor beta (RARb), RARB (gene 5915) (UniProt P10826); assay: ATG_RARb_TRANS: Attagene TRANS-FACTORIAL HepG2 Assay for human Retinoic Acid Receptor beta (AID 2283004)
How it was run: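 HepG2 cells were transiently transfected with GAL4-UAS reporter units that report activity of exogenous chimeric NR-Gal4 proteins, then exposed to compound for 24 h. Reporter mRNA was quantified by RT-PCR with capillary electrophoresis fluorescence, as gain of signal over DMSO.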

[4] = target: Retinoic acid receptor alpha (Homo sapiens) (UniProt P10276); assay: ATG_RARa_TRANS: Attagene TRANS-FACTORIAL HepG2 Assay for human Retinoic Acid Receptor alpha (RARa) (AID 2283005)
How it was run: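 HepG2 cells transiently transfected with multiple reporter units expressing chimeric RARα-GAL4 fusion, with GAL4-UAS-driven reporters. After 24 h compound exposure, reporter mRNA induction quantified by RT-PCR and capillary electrophoresis with fluorescent labeling; gain-of-signal fitted relative to DMSO control.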

[5] = BSK_3C_Proliferation: Cell Proliferation Assessment in the BioMAP Diversity Plus: 3C Assay (AID 2283006; active = hit-call score of the fitted dose curve at least 0.9, where 1 is the maximum; inactive = score below 0.9;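 for AC50: potency may reflect either rise or fall in cell number versus DMSO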); settings: primary human endothelial cells (HUVEC)
How it was run: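 Cells (human umbilical vein endothelial, sub-confluent) receive test chemical; after 48 h they are fixed in 10% trichloroacetic acid, stained with 0.1% SRB and read at 560 nm. Activity is referenced to DMSO, fitting increases and decreases.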

[6] = target: Peroxisome proliferator-activated receptor gamma (Homo sapiens) (UniProt P37231); assay: ATG_PPARg_TRANS: Attagene TRANS-FACTORIAL HepG2 Assay for human Peroxisome Proliferator-activated Receptor-gamma (PPARg) (AID 2283007)
How it was run: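 Multiplexed reporter transcription units in HepG2, 24 h dosing, reporter transcripts quantified by fluorescent RT-PCR and capillary electrophoresis. Increase over DMSO scored.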

[7] = target: Nuclear receptor subfamily 1 group I member 2 (Homo sapiens) (UniProt O75469); assay: ATG_PXR_TRANS: Attagene TRANS-FACTORIAL HepG2 Assay for human Pregnane X Receptor (PXR) (AID 2283008)
How it was run: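 Trans-factorial format: exogenous NR-Gal4 fusion activity, not endogenous factor, in transfected human HepG2 liver cells. After 24 h dosing, RNA isolated, reverse-transcribed, amplified and resolved by capillary electrophoresis; induction scored versus DMSO.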

[8] = target: human Retinoic Acid Receptor gamma (RARg), RARG (gene 5916) (UniProt P13631); assay: ATG_RARg_TRANS: Attagene TRANS-FACTORIAL HepG2 Assay for human Retinoic Acid Receptor gamma (RARg) (AID 2283009)
How it was run: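 TRANS format measured activity of exogenous NR-GAL4 fusion (RARg) in transfected HepG2 liver cells after 24 h dosing. Induced reporter RNA was detected by RT-PCR/capillary electrophoresis fluorescence, analysed in the positive direction against DMSO.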

[9] = target: human Peroxisome Proliferator-activated Receptor alpha (PPARa), PPARA (gene 5465) (UniProt Q07869); assay: ATG_PPARa_TRANS: Attagene TRANS-FACTORIAL HepG2 Assay for human Peroxisome Proliferator-activated Receptor alpha (PPARa) (AID 2283001);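 for AC50: potency for gain of reporter signal over DMSO so agonist or activator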
How it was run: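 Cells (HepG2) are transfected with multiple reporter transcription units, exposed to chemical for 24 h, then total RNA is reverse-transcribed and amplified. Labelled products are quantified by capillary electrophoresis; induction is referenced to DMSO.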

[10] = target: human Peroxisome Proliferator-activated Receptor delta (PPARd), PPARD (gene 5467) (UniProt Q03181); assay: ATG_PPARd_TRANS: Attagene TRANS-FACTORIAL HepG2 Assay for human Peroxisome Proliferator-activated Receptor delta (PPARd) (AID 2283002)
How it was run: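 Measured quantity: GAL4-UAS reporter transcript induction in HepG2 after 24 h chemical dosing, with NR-Gal4 chimeras supplied by transient transfection. Detection by RT-PCR and capillary electrophoresis; upward fit against DMSO.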

Measured: AC50

human Retinoic Acid Receptor beta (RARb), RARB (gene 5915), sequence (P10826 whole entry, looked up, the tested form may be a part): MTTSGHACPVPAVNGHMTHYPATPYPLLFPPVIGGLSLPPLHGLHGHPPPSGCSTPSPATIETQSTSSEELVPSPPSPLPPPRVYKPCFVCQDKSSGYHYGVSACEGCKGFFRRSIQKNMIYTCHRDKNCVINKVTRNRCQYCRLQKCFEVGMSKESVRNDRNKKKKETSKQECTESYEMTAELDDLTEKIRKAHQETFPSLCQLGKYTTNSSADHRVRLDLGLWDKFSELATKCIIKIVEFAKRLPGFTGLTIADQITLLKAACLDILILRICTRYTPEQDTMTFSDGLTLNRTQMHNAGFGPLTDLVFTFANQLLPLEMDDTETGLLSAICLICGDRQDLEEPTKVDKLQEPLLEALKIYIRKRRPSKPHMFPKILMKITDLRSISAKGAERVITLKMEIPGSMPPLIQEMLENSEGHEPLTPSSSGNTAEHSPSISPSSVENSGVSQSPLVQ
Retinoic acid receptor alpha (Homo sapiens), sequence (P10276 whole entry, looked up, the tested form may be a part): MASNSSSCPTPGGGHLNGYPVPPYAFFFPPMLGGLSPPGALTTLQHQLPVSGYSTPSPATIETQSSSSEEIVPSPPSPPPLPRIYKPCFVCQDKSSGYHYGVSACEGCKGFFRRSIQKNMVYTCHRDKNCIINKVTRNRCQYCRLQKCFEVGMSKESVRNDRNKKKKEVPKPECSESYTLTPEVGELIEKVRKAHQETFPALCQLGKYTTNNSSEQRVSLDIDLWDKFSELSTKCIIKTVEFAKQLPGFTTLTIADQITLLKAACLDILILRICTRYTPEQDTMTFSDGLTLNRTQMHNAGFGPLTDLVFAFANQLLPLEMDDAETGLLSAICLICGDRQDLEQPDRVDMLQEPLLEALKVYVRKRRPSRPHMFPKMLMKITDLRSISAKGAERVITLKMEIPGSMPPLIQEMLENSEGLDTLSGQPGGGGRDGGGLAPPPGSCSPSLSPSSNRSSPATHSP
Nuclear receptor subfamily 1 group I member 2 (Homo sapiens), sequence (O75469 whole entry, looked up, the tested form may be a part): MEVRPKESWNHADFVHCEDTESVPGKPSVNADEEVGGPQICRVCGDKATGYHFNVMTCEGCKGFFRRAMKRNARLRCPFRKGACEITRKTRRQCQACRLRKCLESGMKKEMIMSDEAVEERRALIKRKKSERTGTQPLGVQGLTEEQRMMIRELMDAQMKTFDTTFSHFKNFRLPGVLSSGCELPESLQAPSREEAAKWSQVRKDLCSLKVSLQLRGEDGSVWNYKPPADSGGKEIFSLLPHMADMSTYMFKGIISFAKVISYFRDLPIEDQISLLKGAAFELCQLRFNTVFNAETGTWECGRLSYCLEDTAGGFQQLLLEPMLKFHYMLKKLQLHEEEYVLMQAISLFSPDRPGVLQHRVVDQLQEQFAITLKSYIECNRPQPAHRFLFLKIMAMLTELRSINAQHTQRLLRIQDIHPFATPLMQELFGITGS
human Peroxisome Proliferator-activated Receptor alpha (PPARa), PPARA (gene 5465), sequence (Q07869 whole entry, looked up): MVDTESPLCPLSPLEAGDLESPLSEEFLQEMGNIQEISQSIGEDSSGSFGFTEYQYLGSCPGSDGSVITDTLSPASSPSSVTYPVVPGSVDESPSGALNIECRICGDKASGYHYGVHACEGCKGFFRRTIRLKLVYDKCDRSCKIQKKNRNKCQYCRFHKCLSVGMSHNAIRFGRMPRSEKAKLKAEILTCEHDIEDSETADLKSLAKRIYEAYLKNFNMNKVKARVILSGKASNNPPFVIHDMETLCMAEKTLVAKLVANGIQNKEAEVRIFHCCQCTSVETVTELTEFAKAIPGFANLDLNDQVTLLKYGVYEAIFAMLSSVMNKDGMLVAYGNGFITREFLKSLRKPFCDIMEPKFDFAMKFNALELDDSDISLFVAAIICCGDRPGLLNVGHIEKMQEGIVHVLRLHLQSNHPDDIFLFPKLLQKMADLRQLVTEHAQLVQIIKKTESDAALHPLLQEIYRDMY
Peroxisome proliferator-activated receptor gamma (Homo sapiens), sequence (P37231 whole entry, looked up): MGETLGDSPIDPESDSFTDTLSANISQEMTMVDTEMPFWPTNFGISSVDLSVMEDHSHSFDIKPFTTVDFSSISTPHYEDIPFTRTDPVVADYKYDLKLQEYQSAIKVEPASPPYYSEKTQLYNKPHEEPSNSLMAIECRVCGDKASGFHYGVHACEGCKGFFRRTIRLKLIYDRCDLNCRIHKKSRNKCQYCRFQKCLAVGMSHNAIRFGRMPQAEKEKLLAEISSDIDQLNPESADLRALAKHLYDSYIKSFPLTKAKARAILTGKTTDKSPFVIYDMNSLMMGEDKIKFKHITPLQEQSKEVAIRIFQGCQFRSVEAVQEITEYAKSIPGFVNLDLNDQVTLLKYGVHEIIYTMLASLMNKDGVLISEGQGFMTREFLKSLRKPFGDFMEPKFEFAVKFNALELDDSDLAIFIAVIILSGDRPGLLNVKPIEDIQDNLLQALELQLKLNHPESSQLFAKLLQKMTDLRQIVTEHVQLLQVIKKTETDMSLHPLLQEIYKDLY
human Peroxisome Proliferator-activated Receptor delta (PPARd), PPARD (gene 5467), sequence (Q03181 whole entry, looked up, the tested form may be a part): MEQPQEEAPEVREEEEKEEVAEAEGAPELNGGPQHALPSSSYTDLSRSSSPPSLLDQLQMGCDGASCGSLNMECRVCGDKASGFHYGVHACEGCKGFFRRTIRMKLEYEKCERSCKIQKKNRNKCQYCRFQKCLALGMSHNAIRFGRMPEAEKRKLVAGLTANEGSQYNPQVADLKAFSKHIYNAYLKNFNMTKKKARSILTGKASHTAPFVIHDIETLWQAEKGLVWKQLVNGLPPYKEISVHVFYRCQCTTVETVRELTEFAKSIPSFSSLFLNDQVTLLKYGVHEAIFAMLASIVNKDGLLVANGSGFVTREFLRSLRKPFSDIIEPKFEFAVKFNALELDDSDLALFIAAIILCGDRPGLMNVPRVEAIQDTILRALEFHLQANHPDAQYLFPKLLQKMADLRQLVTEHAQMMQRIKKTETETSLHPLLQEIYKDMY
human Retinoic Acid Receptor gamma (RARg), RARG (gene 5916), sequence (P13631 whole entry, looked up, the tested form may be a part): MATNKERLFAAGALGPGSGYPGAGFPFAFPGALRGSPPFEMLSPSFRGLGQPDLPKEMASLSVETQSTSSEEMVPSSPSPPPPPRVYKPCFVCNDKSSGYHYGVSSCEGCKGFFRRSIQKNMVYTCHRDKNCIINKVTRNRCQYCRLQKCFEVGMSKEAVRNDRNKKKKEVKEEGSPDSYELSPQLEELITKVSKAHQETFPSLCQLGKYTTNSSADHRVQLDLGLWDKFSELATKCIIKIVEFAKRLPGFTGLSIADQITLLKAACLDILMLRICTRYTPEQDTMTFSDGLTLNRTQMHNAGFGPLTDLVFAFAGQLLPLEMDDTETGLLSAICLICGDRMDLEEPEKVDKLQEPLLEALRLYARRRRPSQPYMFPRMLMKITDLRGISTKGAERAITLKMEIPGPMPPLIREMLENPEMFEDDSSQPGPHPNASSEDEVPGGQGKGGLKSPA

Cc1[nH]c(=O)n(C(C)(C)C)c(=O)c1Cl
active: [1] 11.7 µM
not listed: [9] | [10]
inactive: all other assays above

Oc1cc(Cl)ccc1Oc1ccc(Cl)cc1Cl
active: [9] 17.5 µM and 17.4 µM | [2] 33.6 µM [middle of 4 runs] | [5] 11 µM [middle of 4 runs] | [6] 11.1 µM [middle of 6 runs]
inactive: [9] | [10] | [6] | [7]

O=C1c2ccccc2C(=O)N1SC(Cl)(Cl)Cl
inactive: [2] | [3] | [4] | [5] | [6] | [7]

COc1cc(OC)nc(NC(=O)NS(=O)(=O)c2cc(NC=O)ccc2C(=O)N(C)C)n1
not listed: [1] | [6] | [10]
inactive: all other assays above

CCCN(CCC)c1c([N+](=O)[O-])cc(C(F)(F)F)cc1[N+](=O)[O-]
active: [5] 29.1 µM | [7] 10.6 µM
inactive: [2] | [6]

O=C(NC(=O)c1c(F)cccc1F)Nc1ccc(OC(F)(F)C(F)OC(F)(F)F)c(Cl)c1 (configuration not stated)
inactive: [10] | [2] | [5] | [6]

CC(C)N(C(=O)COc1nnc(C(F)(F)F)s1)c1ccc(F)cc1
inactive: [10] | [2] | [5]
active: [6] 14.3 µM | [7] 10.7 µM

CCOCN(C(=O)CCl)c1c(C)cccc1CC
active: [5] 15.5 µM | [6] 1.23 µM
inactive: [9] | [2] | [4] | [7]

COC(=O)c1ccccc1S(=O)(=O)NC(=O)Nc1nc(C)nc(OC)n1
not listed: [1] | [6] | [10]
inactive: all other assays above

CCC(C)Nc1c([N+](=O)[O-])cc(C(C)(C)C)cc1[N+](=O)[O-] (configuration not stated)
active: [5] 34.6 µM | [6] 36.8 µM | [7] 8.2 µM
not listed: [1] | [10]
inactive: all other assays above

COC(=O)c1ccccc1S(=O)(=O)NC(=O)N(C)c1nc(C)nc(OC)n1
inactive: [10] | [2] | [5] | [6] | [7]

O=C(Nc1ccccc1)Nc1cnns1
active: [5] 20 µM
not listed: [1] | [8] | [9]
inactive: all other assays above

Cc1cc(C)nc(NC(=O)NS(=O)(=O)c2ccccc2C(=O)OC2COC2)n1
inactive: [2] | [3] | [5] | [6] | [7] | [8]

O=S(=O)(O)C(F)(F)C(F)(F)C(F)(F)C(F)(F)C(F)(F)C(F)(F)C(F)(F)C(F)(F)F
inactive: [9] | [2] | [5] | [7]
active: [2] 25.3 µM | [5] 31.9 µM

CCN(CC)C(=O)SCc1ccc(Cl)cc1
active: [6] 37.1 µM
not listed: [1] | [4] | [10]
inactive: all other assays above

CCC(C)(C)C(=O)OC1=C(c2ccc(Cl)cc2Cl)C(=O)OC12CCCCC2
inactive: [9] | [3] | [6] | [8]
active: [2] 32.6 µM | [5] 29.2 µM

CCc1ccc(C(=O)NN(C(=O)c2cc(C)cc(C)c2)C(C)(C)C)cc1
not listed: [1] | [9] | [10]
inactive: all other assays above

OCCOc1ccccc1
not listed: [1] | [3] | [10]
inactive: all other assays above

CCOC1Oc2ccc(OS(C)(=O)=O)cc2C1(C)C (configuration not stated)
active: [7] 29.6 µM
not listed: [1] | [9]
inactive: all other assays above

CC(C)(C)C(O)/C(=C\c1ccc(Cl)cc1Cl)n1cncn1 (configuration not stated)
active: [5] 26.3 µM
not listed: [1] | [4] | [9]
inactive: all other assays above

O=C(O)CCCOc1ccc(Cl)cc1Cl
active: [6] 34.5 µM
inactive: [9] | [2] | [3] | [4] | [5] | [6] | [7]

CNC(=O)Oc1ccccc1OC(C)C
inactive: [9] | [2] | [3] | [5] | [6] | [7]

CN1CSC(=S)N(C)C1
inactive: [9] | [2] | [3] | [6]
active: [5] 26.6 µM

O=[N+]([O-])c1c(Cl)c(Cl)c(Cl)c(Cl)c1Cl
active: [5] 30.1 µM | [6] 16.4 µM
not listed: [1] | [9]
inactive: all other assays above

CC[C@H](C)[C@H]1O[C@]2(C=C[C@@H]1C)C[C@@H]1C[C@@H](C/C=C(\C)[C@@H](O[C@H]3C[C@H](OC)[C@@H](O[C@H]4C[C@H](OC)[C@@H](O)[C@H](C)O4)[C@H](C)O3)[C@@H](C)/C=C/C=C3\CO[C@@H]4[C@H](O)C(C)=C[C@@H](C(=O)O1)[C@]34O)O2 (tested in a mixture with another compound)
inactive: [3] | [4] | [8]
active: [2] 12.4 µM | [5] 4.78 µM

[2H]C1([2H])[n+]2ccccc2-c2cccc[n+]2C1([2H])[2H]
inactive: [2] | [6]
active: [5] 31.7 µM

CC(C)(C)C(O)C(Oc1ccc(Cl)cc1)n1cncn1 (configuration not stated)
inactive: [9] | [2] | [3] | [4] | [5] | [6] | [7] | [8]
active: [7] 434 nM [middle of 5 runs]

O=[N+]([O-])/N=C1\NCCN1Cc1ccc(Cl)nc1
active: [7] 90.7 µM
not listed: [1] | [9] | [10]
inactive: all other assays above

CCC(C)(NC(=O)c1cc(Cl)c(C)c(Cl)c1)C(=O)CCl (configuration not stated)
active: [2] 26.6 µM | [5] 5.47 µM | [6] 0.878 µM
inactive: [10] | [3] | [7] | [8]
